In PubChem BioAssay (NCI):
This is part of a sample that, as a whole, favours compounds with a hit. Of some 83,000 tested, about 20% had one in any assay.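 Single-concentration screen, 48 h exposure, 96-well plates. Endpoint: percent growth. Below 10 = active.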 Unmarked numbers belong to inactive results. Calls of active or inactive are those of the source.

Experiments:
Assay in all cases: NCI-60 one-dose screen, 48 h (100 = growth as untreated, 0 = no growth, -100 = all killed)
Conditions in all cases: 10 µM unless noted
NCI-H23 lung = system: NCI-H23 lung
NCI-H226 lung = system: NCI-H226 lung
NCI-H322M lung = system: NCI-H322M lung
HOP-62 NSCLC = system: HOP-62 NSCLC
NCI-H460 lung = system: NCI-H460 lung
HOP-92 NSCLC = system: HOP-92 NSCLC
NCI-H522 lung = system: NCI-H522 lung
A549/ATCC NSCLC = system: A549/ATCC NSCLC
786-0 renal = system: 786-0 renal
COLO 205 colon = system: COLO 205 colon
DU-145 prostate = system: DU-145 prostate
K-562 leukemia = system: K-562 leukemia
MALME-3M melanoma = system: MALME-3M melanoma
MDA-MB-231 breast = system: MDA-MB-231 breast
RXF 393 renal = system: RXF 393 renal
SF-268 CNS = system: SF-268 CNS
SF-295 CNS = system: SF-295 CNS
SF-539 CNS = system: SF-539 CNS
UACC-257 melanoma = system: UACC-257 melanoma
M14 melanoma = system: M14 melanoma

| SMILES | growth (NCI-H23 lung) | growth (NCI-H226 lung) | growth (NCI-H322M lung) | growth (HOP-62 NSCLC) | growth (NCI-H460 lung) | growth (HOP-92 NSCLC) | growth (NCI-H522 lung) | growth (A549/ATCC NSCLC) | growth (786-0 renal) | growth (COLO 205 colon) | growth (DU-145 prostate) | growth (K-562 leukemia) | growth (MALME-3M melanoma) | growth (MDA-MB-231 breast) | growth (RXF 393 renal) | growth (SF-268 CNS) | growth (SF-295 CNS) | growth (SF-539 CNS) | growth (UACC-257 melanoma) | growth (M14 melanoma) |
| --- | --- | --- | --- | --- | --- | --- | --- | --- | --- | --- | --- | --- | --- | --- | --- | --- | --- | --- | --- | --- |
| Cn1cccc1C(=O)C1C(c2cccc([N+](=O)[O-])c2)C2C3CCCCC3CN2C12C(=O)Nc1ccc(Cl)cc12 (stereo not given) | 49.3% | 41.5% | 75.6% | 62.3% | 37.3% | 35% | 52.3% | 29.1% | 66.4% | 20.6% | 38.7% | 33.4% | 68.1% | 55.6% | -16.8% (active) | 52.3% | 82.3% | 77.2% | 70.7% | 52.4% |
| O=C(c1ccc(Cl)cc1)N1CCN(c2ccnc3cc(Cl)ccc23)CC1 | 98.4% | 87.3% | 96.5% | 102% | 96.2% | 83.7% | 56.5% | 87% | 93.5% | 101% | 112% | 77.1% | 84.4% | 89.1% | 77.5% | 100% | 95.8% | 100% | 91% | 98% |
| CCCC(=O)NC(c1ccc2c(c1)OCO2)c1ccc2cccnc2c1O (stereo not given) | 24.1% | 12.2% | 25.9% | 20.4% | 9.17% (active) | 31.4% | -4.35% (active) | 20.8% | 19.8% | 8.58% (active) | 36.5% | 7.6% (active) | 13.4% | 31.2% | 18.3% | 15.8% | 13.9% | 9.93% (active) | 19.1% | 4.9% (active) |
| C=CCc1c2c(c(OC)c3ccoc13)C(=O)/C(=C/c1ccccc1OC)O2 | 19.7% | 72.8% | 65.9% | 80% | 31.3% | 58.8% | 48.5% | 60.2% | 94.1% | 104% | 35% | 49.5% | 88.8% | 50.9% | 24.8% | 60.4% | 60.1% | 94.7% | 63.7% | 64.2% |
| COC(=O)[C@]1(C)CCC[C@]2(C)[C@H]3C[C@H]4C(C(C)C)=C[C@]3(CC[C@H]21)[C@H]1[C@@H]4[C@@H](OCCC#N)CC[C@@H]1OCCC#N | 46.3% | 46.1% | 98.6% | 75.3% | 33.3% | 26.2% | 28.4% | 37.4% | 37.3% | 11.9% | 57% | 26.8% | 61.9% | 47.3% | -10.5% (active) | 47.9% | 30% | 59.7% | 37.8% | 40.7% |
| CCc1n(Cc2ccc3ccccc3c2)cc[n+]1Cc1ccc2ccccc2c1 | -14.6% (active) | 6.75% (active) | 44.3% | 11.9% | 5.54% (active) | -31.4% (active) | -25.4% (active) | 28.5% | 35.7% | -67.5% (active) | 23.8% | 8.91% (active) | -21.9% (active) | -18.9% (active) | 1.07% (active) | 12.5% | 6.3% (active) | 12.6% | -38.2% (active) | -9.48% (active) |
| Clc1ccc(Nc2nnc(COc3ccccc3)c3ccccc23)cc1 | 4.18% (active) | 1.78% (active) | 21.2% | 13.1% | 3.1% (active) | -28% (active) | -17.4% (active) | 4.64% (active) | 5.25% (active) | -5.75% (active) | 10.4% | 2.77% (active) | -13.5% (active) | 11.4% | -5.93% (active) | 13.2% | -1.11% (active) | 8.42% (active) | -24.9% (active) | -9.99% (active) |
| COc1cc(-c2nc3cc(Cl)c(Cl)cc3[nH]2)ccc1OCC(=O)N=Nc1c(O)[nH]c2ccc([N+](=O)[O-])cc12 | 84.3% | 92.9% | 112% | 88.7% | 102% | 84.2% | 89.6% | 114% | 92.1% | 78.5% | 105% | 46.1% | 77.4% | 71.9% | 101% | 81.4% | 101% | 81.7% | 106% | 80.8% |
| Cc1ccc(NC(=S)NNC(=S)NNc2ccccc2)cc1C | 99.9% | 99.7% | 85.5% | 106% | 96.3% | 55.4% | 86.3% | 101% | 114% | 107% | 77.9% | 8.18% (active) | 102% | 104% | 96.3% | 55.1% | 109% | 103% | 98.6% | 115% |
| O=[N+]([O-])/C(=C/C=C/c1ccccc1)c1ccccc1 | 75.5% | 87.8% | 100% | 35.9% | 70.7% | -8.76% (active) | 19.8% | 72.6% | -7.75% (active) | 23.2% | 26% | 24.4% | 96.1% | 61.7% | 35.4% | 35.3% | 91.5% | 36.8% | 77% | 37.8% |
| COc1cc2c(c(OC)c1OC)CCC(c1cccc(C(=O)Nc3cccc(Br)c3)c1)O2 (stereo not given) | 77.5% | 69.9% | 50.9% | 96.8% | 70.5% | 6.24% (active) | 48.8% | 64.5% | 81% | 88.3% | 85.1% | 52.1% | 102% | 17.6% | 78.6% | 67.1% | 64.5% | 99.4% | 74.1% | 73.9% |
| COc1ccc(-c2nc3c(c(-c4ccccc4)nn3-c3ccccc3)c(-c3ccc(N4CCOCC4)cc3)c2C#N)cc1 | 94% | 102% | 102% | 104% | 97.4% | 99.4% | 103% | 103% | 82.4% | 124% | 106% | 96.9% | 103% | 107% | 38.6% | 112% | 91.6% | 85.9% | 101% | 101% |
| Nc1c(C(=O)Nc2ccncc2)sc2nc3c(cc12)CCCCCC3 | 88.6% | 80.4% | 80.6% | 96.6% | 89.9% | 67.1% | 81.6% | 76.7% | 74.6% | 104% | 93.2% | 64% | 108% | 103% | 88.5% | 100% | 82.3% | 79.9% | 91.1% | 100% |
| CCOC(=O)c1c(C)c2c(n1C)CSc1cc(C(=O)c3ccccc3)c(=O)[nH]c1-2 | 81.7% [100 µM] | 98.3% [100 µM] | 90.5% [100 µM] | 103% [100 µM] | 79.6% [100 µM] | 84.4% [100 µM] | 97.5% [100 µM] | 78.9% [100 µM] | 106% [100 µM] | 117% [100 µM] | 100% [100 µM] | 102% [100 µM] | 90.8% [100 µM] | 87.1% [100 µM] | 134% [100 µM] | 90.8% [100 µM] | 103% [100 µM] | 94.7% [100 µM] | 120% [100 µM] | 108% [100 µM] |
| N#CC1CCc2c(c(-c3cn[nH]c3C(F)(F)F)nc3c(F)cc4[nH]ncc4c23)C1 (stereo not given) | 25.3% | 48.8% | 30.8% | 34.8% | 38.9% | 36.5% | -14.6% (active) | 75% | 36.8% | 7.05% (active) | 48.2% | 36.3% | 18.1% | 20.3% | 21.7% | 23.1% | 73.8% | 20.4% | 48.6% | 18.9% |
